# Data from PubChem BioAssay AID1376 (SRMLSC, 2008).
# About 530 (0.24%) of roughly 220,000 compounds were called active. The full list was thinned out, with actives kept by preference. Potency and affinity values are given separately. A number with no mark means an inactive call. No stated cut-off is given here; in the data, active means inhibition above about 13%; inconclusive means no clear call, values can overlap the other calls; inactive means below that.
# Target: Bifunctional protein GlmU (Mycobacterium tuberculosis (strain ATCC 25618 / H37Rv)) (UniProt P9WMN3)
# Sequence (P9WMN3 whole entry, looked up): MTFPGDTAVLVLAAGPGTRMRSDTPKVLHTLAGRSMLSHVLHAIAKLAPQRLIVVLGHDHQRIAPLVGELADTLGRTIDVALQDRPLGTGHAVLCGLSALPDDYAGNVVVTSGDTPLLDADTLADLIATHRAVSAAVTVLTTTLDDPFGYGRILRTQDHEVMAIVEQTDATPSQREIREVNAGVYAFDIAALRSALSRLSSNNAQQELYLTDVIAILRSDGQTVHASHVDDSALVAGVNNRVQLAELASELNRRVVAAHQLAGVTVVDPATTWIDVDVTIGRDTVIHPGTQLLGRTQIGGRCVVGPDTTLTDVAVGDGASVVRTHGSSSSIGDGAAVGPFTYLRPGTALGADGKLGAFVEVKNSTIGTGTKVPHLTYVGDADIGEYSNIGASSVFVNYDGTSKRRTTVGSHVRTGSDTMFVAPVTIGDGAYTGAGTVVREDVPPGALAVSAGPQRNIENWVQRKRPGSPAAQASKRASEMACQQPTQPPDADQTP
# Test: inhibition of mycobacterial GlmU enzyme – biochemical, glucosamine-1-phosphate acetyltransferase (AID 1376);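 further: 0% = complete reaction with vehicle and 100% = reaction without substrate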
# Conditions: M. tuberculosis GlmU acetyltransferase enzyme assay; stronger effect = higher value;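 tested at 30 µM in the primary screen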
row,SMILES,inhibition
1,CSC1=NCCN1C(=O)c1c(-c2ccccc2Cl)noc1C,-1.36%
2,Cn1c(SCC(=O)N/N=C/C=C\c2ccco2)nc2ccccc21,-4.83%
3,Cn1c(SCc2ccccc2)nnc1-c1cnccn1,-1.68%
4,CCN(CC)c1ccc(/C=c2\sc3nc4ccccc4n3c2=O)c(O)c1,-2.52%
5,O=c1[nH]c2ccccc2nc1NCCN1CCOCC1,-0.64%
6,COc1ccccc1CCNC1CCC(C)CC1 (stereo unspecified),1.25%
7,COc1ccc(C(=O)O)c(O)c1,1.05%
8,O=C1NC(=S)S/C1=C/c1ccc(N2CCOCC2)o1,11.4%
9,O=C(CNCC1CCCO1)N1CCCc2ccccc21 (stereo unspecified),1.14%
10,CCCCNC(=O)CSc1nc2ccc(N3CCOCC3)cc2c(=O)n1CCc1ccccc1,-5.21%
11,COc1ccccc1CCc1nnc(CCC(=O)NC(C)Cc2ccsc2)o1 (stereo unspecified),1.67%
12,Cc1noc(C)c1C(=O)N1CCCc2ccccc21,-6.07%
13,CC(=O)Nc1ccc(NC(=O)C(Cc2ccccc2)NC(=O)C2CCCCC2)cc1 (stereo unspecified),1.61%
14,O=C(O)c1ccc(C(=O)O)c(C(=O)c2ccccc2)c1,1.74%
15,COCCCNC(=O)c1cc(C)nc2ccc(F)cc12,1.65%
16,COCCCNc1nc(SCc2ccccc2)nc2sc3c(c12)CCC3,12.8% (active)
17,O=C1NC(=O)/C(=C/c2ccc(O)cc2)S1,2.35%
18,O=C1c2cccc(Sc3ccccc3)c2C(=O)c2c(Sc3ccccc3)cccc21,14.2% (active)
19,CS(=O)(=O)N(CC(=O)Nc1c(F)cccc1F)c1cccc([N+](=O)[O-])c1,1.32%
20,CC(C)(C)C(=O)n1nc(-c2ccccc2)oc1=O,-3.45%
21,COc1ccc2c(OC)cc(-c3ccccc3)nc2c1,3.08%
22,CN(Cc1ccco1)C(=O)c1c[nH]c2ccc(S(=O)(=O)Nc3ccc4c(c3)OCCO4)cc2c1=O,3.32%
23,COc1ccc(-n2c3c(cc(C(=O)N4CCC(C)CC4)c2=O)C(=O)CC(C)(C)C3)cc1,0.29%
24,CCOc1ccccc1NC1=C(Cl)C(=O)N(c2ccc(OC)cc2)C1=O,-5.57%

row,SMILES,inhibition
1,COc1ccc(C2(C)NC(=O)N(CC(=O)NCCC3=CCCCC3)C2=O)cc1OC (stereo unspecified),-7.87%
2,O=c1cc2c(=O)oc3cc(O)c(O)oc3c2c(O)c1O,16.8% (active)
3,CCOc1ccc(NC(=S)N2CCc3cc(OC)c(OC)cc3C2COc2ccc3c(C)cc(=O)oc3c2)cc1 (stereo unspecified),1.27%
4,Cc1cc(C)c2c(=O)n(CC(=O)Nc3ccc(Br)c(C)c3)sc2n1,-1.95%
5,CC(C)CC12CN3CCN(CC(C3)/C1=N/O)C2,0.59%
6,CC(C)NC1=C(Cl)C(=O)c2ccccc2C1=O,13.7% (active)
7,O=C(Nc1cccc(C(=O)N2CCOCC2)c1)c1cccnc1,2.11%
8,S=c1[nH]nc(COc2ccc3ccccc3c2)o1,3.96%
9,O=c1c2ccccc2nc(N2CCCC2)n1-c1ccc(Cl)cc1,3.51%
10,COc1cc2cccc(OC)c(=O)c2c(O)c1OC,-3.83%
11,O=C1OCc2cccc([N+](=O)[O-])c21,7.84%
12,CCOc1ccc(C2CC(c3ccc(F)cc3)Nc3nc(N)nn32)cc1 (stereo unspecified),2.32%
13,O=C(N/N=C\c1ccccn1)C1c2ccccc2Oc2ccccc21,-4.47%
14,COc1ccc(C(=O)N/C(=C\c2cccc3ccccc23)C(=O)N2CCN(C)CC2)cc1OC,0.44%
15,O=C(Nc1ccc2nc(-c3ccco3)c(-c3ccco3)nc2c1)N1CCN(c2ccccn2)CC1,12.6%
16,CNc1ccc(/C=C(\C#N)c2ccccn2)cc1[N+](=O)[O-],13.2% (active)
17,CCN(CC(=O)NCc1ccc(Cl)cc1)S(=O)(=O)c1ccc(NC(C)=O)cc1,-2.53%
18,O=c1c2[nH]c3cccc(Cl)c3c2ncn1CCN1CCCCC1,0.41%
19,N/C(=N\S(=O)(=O)c1cc(C(F)(F)F)cc(C(F)(F)F)c1)c1cccs1,13.9% (active)
20,CC1=NN(C(=O)CSCc2ccccc2)C(O)(c2ccc(Cl)cc2)C1 (stereo unspecified),0.2%
21,Cc1ccc(N=CC2=C(O)CC(C)(C)CC2=O)nc1,0.57%
22,COC(=O)C1C(=O)c2c(C)noc2CC1(C)C (stereo unspecified),7.63%
23,COc1ccc(N2C(=O)CC(C3CCCO3)C2=O)cc1 (stereo unspecified),6.39%
24,O=C(NC12CC3CC(CC(C3)C1)C2)c1cccnc1,2.68%

row,SMILES,inhibition
1,CCc1c(C)sc(NC(=O)OC)c1C(=O)N1CCOCC1,2.3%
2,CCc1ccc(-n2c(SCC(=O)N3CCC(C(=O)O)CC3)nnc2-c2ccncc2)cc1,14.8% (active)
3,O=C(O)c1ccc(Oc2c(C(F)(F)F)oc3cc(O)ccc3c2=O)cc1,-3.31%
4,COc1ccc(NC(=O)CN2CCN(CC(=O)Nc3ccccc3F)CC2)cc1OC,-7.08%
5,O=S(=O)(c1ccccc1)c1cc(O)ccc1O,12.9% (active)
6,Nc1ncc(N=Nc2cc(C(=O)O)ccc2Cl)s1,13.8% (active)
7,N#CC12CCCCC1CC1CCCCC1(C#N)N2CCO (stereo unspecified),0.23%
8,O=[N+]([O-])c1ccc(NCc2ccccc2)c2nonc12,0.67%
9,Cc1nc(S/C(=C/c2ccc(-c3ccc(Cl)cc3)o2)C(=O)O)n[nH]1,-0.27%
10,O=C(NCc1ccc(C(=O)N2CCC3(CC2)OCCO3)cc1)c1ccc2c(c1)OCO2,18.9% (active)
11,COCCn1c(Cc2ccccc2)nnc1SCC(=O)Nc1ccccc1,2.41%
12,Cc1ccc2c(c1)sc1nc(=O)n(-c3ccc(Cl)cc3)c(=O)n12,2.07%
13,CCOc1ccc(NS(=O)(=O)c2ccc3[nH]c(=O)cc(C(=O)O)c3c2)cc1,5.18%
14,O=C1NC(=O)N(c2ccccc2)C(=O)/C1=C/c1ccc(Sc2ccccc2)o1,19.6%
15,COc1cccc(C(=O)Nc2cc(C(F)(F)F)ccc2Cl)c1,-5.67%
16,O=C(O)c1ccccc1/C=N/NC(=O)C1CCCCC1,1.79%
17,C=CCn1c(O)c(C=NCCN2CCOCC2)c(=O)[nH]c1=S,-1.69%
18,OCCN1CCN(C(c2cccs2)c2ccc3cccnc3c2O)CC1 (stereo unspecified),17.8% (active)
19,O=C(Nc1cccc(Cl)c1)Nc1ccccc1C(=O)O,2.52%
20,CN(Cc1c(O)ccc2c1oc(=O)c1ccccc12)C1CCCCC1,14% (active)
21,O=c1cc2oc3cc(O)c(O)cc3c(-c3ccccc3O)c-2cc1O,15.4% (active)
22,CN(c1ccccc1)c1nc(N)c([N+](=O)[O-])c(NCc2ccccc2)n1,-0.66%
23,Cc1ccc(C2=NC(=O)/C(=C/c3cc(O)c(O)c(Br)c3)S2)cc1,17.7% (active)
24,O=[N+]([O-])c1cccnc1N1CCCCC1,13.3% (active)

row,SMILES,inhibition
1,CCSc1nnc(NS(=O)(=O)c2ccc(C)cc2)s1,-1.65%
2,CN(Cc1cnn(C)c1)S(=O)(=O)c1cccc([N+](=O)[O-])c1,2.06%
3,Cc1occc1C(=O)N/N=C/c1cnn(C)c1C,0.23%
4,CCSC1=N/C(=C\c2ccc(-c3ccccc3[N+](=O)[O-])o2)C(=O)S1,6.21%
5,COc1ccc(/C=C2\SC(=O)N(CC(=O)NNC(=O)c3ccccc3O)C2=O)cc1OC,13.8% (active)
6,Cc1c(NC(=O)c2ccc3c(c2)C(=O)N(Cc2ccco2)C3=O)cccc1C(=O)O,-0.73%
7,Cc1ccc(C)n1-c1sc2c(c1C(=O)O)CCCC2,11.2%
8,CCNc1oc(-c2ccc(OC)cc2)nc1S(=O)(=O)c1ccc(Br)cc1,-0.98%
9,Cc1ccccc1OCc1nc(C#N)c(N2CCCC2)o1,-2.21%
10,COc1ccc(F)cc1S(=O)(=O)Nc1ccc2c(c1)OCO2,14.9% (active)
11,Cc1c(-c2ccco2)[n+](=O)c2c(n1[O-])CCC2,14.9% (active)
12,COc1ccc(C(=O)C2CCCN(C(=O)Cc3c(C)noc3C)C2)cc1OC (stereo unspecified),-6.51%
13,CC(C)C(=O)N1CCN(c2ccc(NC(=O)c3cccs3)cc2)CC1,-0.11%
14,C#CCn1c(-c2ccccc2)ccc(C#N)c1=O,1.35%
15,O=C(CCCOc1ccc(Cl)cc1Cl)NCc1ccncc1,2.06%
16,CCN1CCN(c2cc(C)c3cc(NC(=O)c4cnccn4)ccc3n2)CC1,-5.83%
17,COc1cccc(C2=NN(C(=O)c3ccco3)C(O)(C(F)(F)F)C2)c1 (stereo unspecified),3.28%
18,CCCSC1=N/C(=C\c2ccsc2)C(=O)S1,-1.15%
19,CN(C)S(=O)(=O)c1cccc(NC(=O)NCCCl)c1,8%
20,COCCn1cnnc1SCC(=O)Nc1cccc(S(=O)(=O)N2CCCCCC2)c1,1.58%
21,CC1=C(C/C(C)=C/c2ccccc2)/C(=C/CO)[C@@H]2OC(=O)O[C@]2(C)C12CC2,3.53%
22,NC(=O)[C@@H]1CC2(CC(c3cccc(NC(=O)COc4ccc(Cl)cc4)c3)=NO2)CN1C(=O)COc1ccc(Cl)cc1 (stereo partly specified),3.68%
23,Cc1ccc2c(C(=O)CN3CCCC3)c(C)[nH]c2c1,-5.2%
24,O=C(O)COc1ccc(NC(=O)c2cccs2)cc1,-5.47%
